In PubChem BioAssay (NCI):
“And” between values parts separate entries of the source, which are not always exact repeats. Equal entries are not always repeated. About 83,000 compounds went through this panel and 20% of them were active in at least one assay; those are over-represented in the sample as a whole.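 The endpoint reported here, percent growth, reads 100 for growth as untreated, 0 for no net growth and -100 for all cells dead.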 The source made the active and inactive calls. Rule for the calls: active = growth percent below 10; inactive = the rest.

Columns and labels:
Test in all cases: NCI-60 one-dose screen, 48 h (100 = growth as untreated, 0 = no growth, -100 = all killed)
Settings in all cases: 10 µM unless noted
MOLT-4 leukemia = system: MOLT-4 leukemia
SR leukemia = system: SR leukemia
OVCAR-5 ovarian = system: OVCAR-5 ovarian
SK-OV-3 ovarian = system: SK-OV-3 ovarian
OVCAR-3 ovarian = system: OVCAR-3 ovarian
HS 578T breast = system: HS 578T breast
NCI/ADR-RES ovarian = system: NCI/ADR-RES ovarian
T-47D breast = system: T-47D breast
MDA-MB-435 melanoma = system: MDA-MB-435 melanoma
SW-620 colon = system: SW-620 colon
MCF7 breast = system: MCF7 breast
HCT-116 colon = system: HCT-116 colon
HCC-2998 colon = system: HCC-2998 colon
KM12 colon = system: KM12 colon
OVCAR-8 ovarian = system: OVCAR-8 ovarian
IGROV1 ovarian = system: IGROV1 ovarian
BT-549 breast = system: BT-549 breast
RPMI-8226 leukemia = system: RPMI-8226 leukemia
OVCAR-4 ovarian = system: OVCAR-4 ovarian

Row | SMILES | growth (MOLT-4 leukemia) | growth (SR leukemia) | growth (OVCAR-5 ovarian) | growth (SK-OV-3 ovarian) | growth (OVCAR-3 ovarian) | growth (HS 578T breast) | growth (NCI/ADR-RES ovarian) | growth (T-47D breast) | growth (MDA-MB-435 melanoma) | growth (SW-620 colon) | growth (MCF7 breast) | growth (HCT-116 colon) | growth (HCC-2998 colon) | growth (KM12 colon) | growth (OVCAR-8 ovarian) | growth (IGROV1 ovarian) | growth (BT-549 breast) | growth (RPMI-8226 leukemia) | growth (OVCAR-4 ovarian)
1 | ClC1OC(Cl)(Cl)C(Cl)(Cl)OC1(Cl)Cl (centres undefined) | 97.1% (inactive) | 95% (inactive) | 93.4% (inactive) | 111% (inactive) | 110% (inactive) | 135% (inactive) | 102% (inactive) | 91.4% (inactive) | 101% (inactive) | 115% (inactive) | 76.9% (inactive) | 89.4% (inactive) | 112% (inactive) | 104% (inactive) | – | – | – | – | –
2 | COc1ccn(C)c(=O)c1C#N | 106% (inactive) | 90% (inactive) | 105% (inactive) | – | 93.8% (inactive) | 105% (inactive) | 102% (inactive) | 81.6% (inactive) | 107% (inactive) | – | 93% (inactive) | 97% (inactive) | 101% (inactive) | 96.6% (inactive) | 96.3% (inactive) | 98.7% (inactive) | 103% (inactive) | – | –
3 | C[C@]12CCC(=O)C[C@@H]1CC[C@@H]1[C@@H]2CC[C@]2(C)[C@@H](OC(=O)N(CCCl)N=O)CC[C@@H]12 | 13.3% (inactive) | – | 42.6% (inactive) | 16.1% (inactive) | 49.5% (inactive) | 35.7% (inactive) | 25% (inactive) | 34% (inactive) | 25.9% (inactive) | 31.7% (inactive) | 47.7% (inactive) | 25.9% (inactive) | 44.6% (inactive) | 3.72% (active) | – | -29.7% (active) | 32.9% (inactive) | 17.4% (inactive) | –
4 | c1ccc(CCN2CCCCC2)nc1 | 92.9% (inactive) | – | 98.6% (inactive) | 99.2% (inactive) | 111% (inactive) | 109% (inactive) | 109% (inactive) | 91.1% (inactive) | 100% (inactive) | 112% (inactive) | 96.5% (inactive) | 99.9% (inactive) | 119% (inactive) | 110% (inactive) | 108% (inactive) | 107% (inactive) | 99.8% (inactive) | 94.3% (inactive) | 99.3% (inactive)
5 | C(=NC1CCCCC1)=NC1CCCCC1 | 101% (inactive) and 86.1% (inactive) | 89.5% (inactive) and 83.7% (inactive) | 89.7% (inactive) and 90.7% (inactive) | 109% (inactive) and 91.6% (inactive) | 117% (inactive) and 73% (inactive) | 91.8% (inactive) | 111% (inactive) and 75.5% (inactive) | 104% (inactive) and 14.6% (inactive) | 101% (inactive) and 88.4% (inactive) | 106% (inactive) and 88.6% (inactive) | 100% (inactive) and 87.2% (inactive) | 93.6% (inactive) and 81.4% (inactive) | 105% (inactive) and 87.7% (inactive) | 109% (inactive) and 95.7% (inactive) | – | 108% (inactive) and 88.4% (inactive) | 113% (inactive) and 91.1% (inactive) | – | 107% (inactive) and 59.9% (inactive)
6 | NC1CN2CCC1CC2 (centres undefined) | 97.8% (inactive) | – | 95.5% (inactive) | 97.4% (inactive) | 105% (inactive) | 101% (inactive) | 101% (inactive) | 91% (inactive) | 104% (inactive) | 99.7% (inactive) | 90.5% (inactive) | 109% (inactive) | 114% (inactive) | 115% (inactive) | 97.8% (inactive) | 102% (inactive) | 95% (inactive) | 96.4% (inactive) | 106% (inactive)
7 | C[C@]12CC[C@@H](OC(=O)N(CCCl)N=O)C[C@@H]1CC[C@@H]1[C@@H]2CC[C@]2(C)C(=O)CC[C@@H]12 | 29.1% (inactive) | – | 114% (inactive) | 21.2% (inactive) | 64.1% (inactive) | 81.6% (inactive) | 42.9% (inactive) | 33.8% (inactive) | 64.5% (inactive) | 52.9% (inactive) | 29.9% (inactive) | 47.5% (inactive) | 53.6% (inactive) | 24.5% (inactive) | 58.1% (inactive) | -13.9% (active) | 76.8% (inactive) | 21.7% (inactive) | –
8 | [N-]=[N+]=CC(=O)CCC(=O)C=[N+]=[N-] | 87% (inactive) | – | 107% (inactive) | – | 103% (inactive) | 95.3% (inactive) | 103% (inactive) | 106% (inactive) | 113% (inactive) | 94.1% (inactive) | 99.9% (inactive) | 102% (inactive) | 109% (inactive) | 121% (inactive) | 98.9% (inactive) | 49.2% (inactive) | – | 119% (inactive) | 108% (inactive)
9 | O=P(O)(Nc1ccccc1)Nc1ccccc1 | 43.6% (inactive) | 104% (inactive) | 90.1% (inactive) | – | 94.4% (inactive) | 94.5% (inactive) | 76.9% (inactive) | 97% (inactive) | 88.5% (inactive) | – | 97.3% (inactive) | 89.1% (inactive) | – | 95.9% (inactive) | – | – | 100% (inactive) | – | –
10 | O=S1(=O)OCCO1 | 114% (inactive) | – | 96.3% (inactive) | 117% (inactive) | 106% (inactive) | 95.1% (inactive) | 99.7% (inactive) | – | 98.2% (inactive) | 101% (inactive) | 98.8% (inactive) | 102% (inactive) | 110% (inactive) | 99.2% (inactive) | 102% (inactive) | 106% (inactive) | 117% (inactive) | 104% (inactive) | –
11 | Cc1ccc(C(=O)O[C@H](C(=O)O)[C@H](OC(=O)c2ccc(C)cc2)C(=O)O)cc1 | 90.9% (inactive) | – | 114% (inactive) | 96.9% (inactive) | 111% (inactive) | 128% (inactive) | 99.1% (inactive) | – | 104% (inactive) | – | 105% (inactive) | 103% (inactive) | 111% (inactive) | 112% (inactive) | 98.8% (inactive) | 103% (inactive) | 101% (inactive) | 106% (inactive) | 103% (inactive)
12 | COC12CC3C4=CCOC5CC(=O)N6c7ccccc7C1(CCN2C4)C6C53 (centres undefined) | – | – | 121% (inactive) | 107% (inactive) | 117% (inactive) | 117% (inactive) | 111% (inactive) | 103% (inactive) | 114% (inactive) | 107% (inactive) | 95.2% (inactive) | 108% (inactive) | 96% (inactive) | 105% (inactive) | – | 108% (inactive) | 96.3% (inactive) | 104% (inactive) | 97.5% (inactive)
13 | COc1ccc(N)cc1N | 163% (inactive) | – | 98.5% (inactive) | 100% (inactive) | 120% (inactive) | 108% (inactive) | 106% (inactive) | 96.1% (inactive) | 122% (inactive) | 107% (inactive) | 94.8% (inactive) | 108% (inactive) | 119% (inactive) | 99.7% (inactive) | – | – | – | 90.1% (inactive) | 97.6% (inactive)
14 | COc1cc(C=C2C(=O)NC(=O)NC2=O)ccc1O | – | – | 92% (inactive) | 107% (inactive) | 110% (inactive) | 123% (inactive) | 97.5% (inactive) | 101% (inactive) | 101% (inactive) | 108% (inactive) | 106% (inactive) | 102% (inactive) | 96% (inactive) | 104% (inactive) | 93.7% (inactive) | 105% (inactive) | – | – | 101% (inactive)
15 | NNC(=S)N/N=C(\C(=O)Nc1cccc(O)c1)C1C(=O)NC(=S)NC1=O | – | – | – | – | – | – | – | – | – | – | 95.1% [100 µM] (inactive) and 87.3% [100 µM] (inactive) | – | – | – | – | – | – | – | –
16 | C=CC1CN2CCC1CC2C(O)c1ccnc2ccccc12 (centres undefined) | 258% (inactive) | 344% (inactive) | 116% (inactive) | 133% (inactive) | – | 117% (inactive) | -15.5% (active) | 135% (inactive) | 128% (inactive) | – | 116% (inactive) | 110% (inactive) | – | 115% (inactive) | – | – | 181% (inactive) | – | –
17 | O=C(O)c1cc([N+](=O)[O-])cc([N+](=O)[O-])c1 | – | 120% (inactive) | 104% (inactive) | – | 102% (inactive) | 98.1% (inactive) | 106% (inactive) | – | 101% (inactive) | 105% (inactive) | 93.8% (inactive) | 85.4% (inactive) | 107% (inactive) | 103% (inactive) | 89.6% (inactive) | 132% (inactive) | 94.3% (inactive) | 101% (inactive) | 109% (inactive)
18 | CCOC(=O)C1C(c2ccco2)C2(C#N)C(=N)OC1(C)C2(C#N)C#N (centres undefined) | – | – | – | – | – | – | – | – | – | – | 45.1% [100 µM] (inactive) and 0.896% [100 µM] (active) | – | – | – | – | – | – | – | –
19 | COc1ccc(N)cc1OC | 112% (inactive) | – | 104% (inactive) | – | 108% (inactive) | 116% (inactive) | 107% (inactive) | 100% (inactive) | 103% (inactive) | 109% (inactive) | 102% (inactive) | 103% (inactive) | 111% (inactive) | 100% (inactive) | – | 107% (inactive) | 99.8% (inactive) | 104% (inactive) | –
20 | O=C1NC(=O)C(=C/C=C/c2ccccc2)C(=O)N1 | 4.09% (active) | – | 37% (inactive) | 62.9% (inactive) | 11.8% (inactive) | 39.4% (inactive) | -29.1% (active) | 32.2% (inactive) | 3.9% (active) | -76.4% (active) | 14.2% (inactive) | -78.5% (active) | 62.1% (inactive) | -40.1% (active) | -3.62% (active) | 7.61% (active) | 36.6% (inactive) | -20.4% (active) | 26.8% (inactive)
